Source: PubChem
Compounds with a hit are over-represented: about 8.1% of the library has one in this group of screens.
ClpP mod: qHTS Assay for Activators of ClpP. purified B. subtilis ClpP, FRET peptide cleavage, 20 min. Potency, µM (highest dose often 57.5 µM). hit rate 1.9% among 340,000. AID 651965, 2013; active means well fitted falling curve with a large enough effect; inconclusive means small, poorly fitted or top-dose-only effect; inactive means no such curve, though single readings can be large or run the other way; further: the source files actives as falling curves though it sought activators and does not explain the sign; nearly all actives have a fitted effect of over 65% in size
Target sequence (P80244 whole entry, looked up): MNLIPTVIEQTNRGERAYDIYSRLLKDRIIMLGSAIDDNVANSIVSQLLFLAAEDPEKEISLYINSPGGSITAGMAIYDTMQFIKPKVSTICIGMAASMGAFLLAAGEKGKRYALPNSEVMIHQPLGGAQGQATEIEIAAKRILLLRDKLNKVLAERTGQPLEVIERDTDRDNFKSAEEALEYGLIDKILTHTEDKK
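FRET quenching reversal measured ClpP activation: 10 microg/mL B. subtilis ClpP at pH 8 with the FRET-FV decapeptide, read at 430 nm after 320 nm excitation. The 20-min minus 0-min signal was scaled between DMSO/no-enzyme wells and ADEP (5.8 microM final).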
Gal4-VP16 FLuc: counter-screen for ROR gamma inhibitors: Gal4-VP16 reporter; Potency, µM (top dose mostly 53.6 µM), most hits filed as inhibitors; hit rate 3.5% among 310,000; Drosophila S2 Gal4-VP16 UAS-luciferase, luminescence, 20 h;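 further: Gal4-VP16 expression switched on by copper sulfate through the metallothionein promoter; nearly all actives have a fitted effect of over 50% in size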
Sfp PPTase inh: Sfp phosphopantetheinyl transferase inhibition; Q9F4F7; Biochemical Sfp PPTase activity, qHTS; hit rate 3.5% among 310,000; AID 1490; Potency, µM, most hits filed as inhibitors;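 further: the enzyme is Sfp with the accession as filed and its product quenches rhodamine fluorescence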
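Compounds were incubated with enzyme (final 15 nM) for 15 min at room temperature before substrate addition started the reaction. Fluorescence at 525 nm excitation, 598 nm emission was recorded immediately and after 30 minutes.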
Epigenetic reg: epigenetic control regulation, reporter derepression. hit rate 0.2% among 280,000. AID 1865. Potency, µM (highest dose often 53.9 µM), actives largely listed as activators. murine LDR cells, GFP reporter derepression, 30 h; further: nearly all actives have a fitted effect of over 60% in size
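In this reporter-derepression format, murine cells bearing a silenced integrated CMV-GFP locus incubate with test compound (30 h, 37 C), then are washed and imaged; fluorescent objects of 20–120 um count as induced cells.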
PINK1 modulator: changes PINK1 expression; PINK1 immunofluorescence, high-content cytometry, 24 h; Potency, µM (series often up to 76.6 µM), most hits filed as activators; hit rate 0.2% among 410,000; AID 624263; active means well fitted activation curve with a large enough effect; inconclusive means small, poorly fitted or top-dose-only effect; cell line not stated here; further: nearly all actives have a fitted effect of over 65% in size
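Cells are seeded, rested 12 hours, then given compound at five concentrations or DMSO for 24 hours. After fixation, blocking and antibody staining, PINK1 amount and mitochondrial localization are scored; CCCP serves as control.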
RORgamma inh: inhibitors of mouse ROR gamma transcriptional activity. P51450. Drosophila S2 Gal4-RORgamma UAS-luciferase reporter, 20 h. Potency, µM (series often up to 53.6 µM), actives largely listed as inhibitors. hit rate 5.4% among 310,000. AID 2551; further: nearly all actives have a fitted effect of over 60% in size
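A Gal4/UAS one-hybrid system in insect cells: metallothionein-promoter Gal4–ROR gamma fusion plus Photinus luciferase reporter. Copper sulfate 700 uM final, 20 hr ambient incubation, luminescent detection after 10 min with reagent.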
Large screens that a line does not name were inactive. Unless noted, the call rests on the fitted dose curve; in most records, active means well fitted curve in the direction sought with a large enough effect; inconclusive means small, poorly fitted or top-dose-only effect, or another doubt; inactive means no such curve, though single readings can be large; an effect the other way counts as inactive or inconclusive.

COc1ccc2c(COC(=O)c3ccc(C)c(S(=O)(=O)N4CCOCC4)c3)cc(=O)oc2c1	ClpP mod 25µM (no result: Gal4-VP16 FLuc, Sfp PPTase inh, Epigenetic reg, RORgamma inh)
O=C(O)CCc1ccc(-c2ccc(F)cc2)n1CC1CCCO1 (stereo not drawn)	ClpP mod 22µM
CC(Oc1ccc(F)cc1F)C(=O)NNC(=S)NCC1CCCO1 (stereo not drawn)	Gal4-VP16 FLuc inconclusive, RORgamma inh 11µM (no result: Epigenetic reg)
Cc1cccc(-n2cc[nH]c2=S)c1C	Gal4-VP16 FLuc inconclusive
COC(=O)CCC(=O)Nc1ccc(Cl)c(Cl)c1	none
CC(C)(C)c1cc(OC(=O)C2CCCC2)ccc1O	Gal4-VP16 FLuc 11µM, RORgamma inh inconclusive (no result: Epigenetic reg)
O=C(CSc1nnc(-c2ccco2)n1CC1CCCO1)c1ccc(F)cc1 (stereo not drawn)	Sfp PPTase inh 50µM
O=c1oc2ccccc2nc1/C=C(\O)c1ccc(Br)cc1	Sfp PPTase inh 56µM, Epigenetic reg inconclusive
Cc1ccc(C(=O)O/N=C(\N)c2ccc(C(F)(F)F)cn2)cc1	Gal4-VP16 FLuc inconclusive (no result: Epigenetic reg)
COc1ccc(Nc2cc(C(=O)NCCCN3CCOCC3)c3ccccc3n2)cc1	none (no result: Epigenetic reg)
COC(=O)c1cccc(NC(=O)c2ccc3c(c2)C(=O)N(CC2CCCO2)C3=O)c1 (stereo not drawn)	none
COc1ccc(NC(=S)c2ccncc2)cc1	none
COc1ccc(CN2CCOc3ccc(CN4CCCCC4CO)cc3C2)c(OC)c1 (stereo not drawn)	none (no result: ClpP mod, Gal4-VP16 FLuc, Sfp PPTase inh, Epigenetic reg, RORgamma inh)
Cc1cccc(NCCC(=O)c2ccc([N+](=O)[O-])cc2)c1C	none
O=c1[nH]c(Nc2ccccc2)cc2ccccc12	ClpP mod 28µM
CCOc1cc(/C=C2/C(=O)ON=C2C)ccc1OCc1ccccc1F	Gal4-VP16 FLuc inconclusive, Sfp PPTase inh 20µM, RORgamma inh inconclusive (no result: PINK1 modulator)
Cc1ccc(-c2n[nH]c(=S)n2Cc2ccccc2)cc1	Gal4-VP16 FLuc 6.3µM, RORgamma inh 2.8µM
CCCCCCCc1n[nH]c(=S)n1Cc1ccccc1	Gal4-VP16 FLuc inconclusive, RORgamma inh 1.3µM
COc1ccc(-c2ccc(CCC(=O)O)n2CC2CCCO2)cc1 (stereo not drawn)	none (no result: ClpP mod)
CCCCc1n[nH]c(=S)n1Cc1ccc(C)cc1	Gal4-VP16 FLuc inconclusive, RORgamma inh 5.6µM (no result: ClpP mod)
CCOC(=O)c1c(C)[nH]c(C)c1S(=O)(=O)N(C)CC(=O)N1CCN(c2cccc(C)c2C)CC1	none (no result: Gal4-VP16 FLuc, Sfp PPTase inh, RORgamma inh)
COc1cccc(N2CC(C(=O)Nc3nnc(SCc4cccnc4)s3)CC2=O)c1 (stereo not drawn)	ClpP mod 12.6µM
O=c1oc2ccc3ccccc3c2c2c1SC(C(F)(F)F)C2 (stereo not drawn)	ClpP mod 35µM
CC(C)(C)C(=O)Nc1ccccc1C(=O)OCc1cc(=O)n2ccsc2n1	none (no result: Gal4-VP16 FLuc, Sfp PPTase inh, RORgamma inh)
c1ccc(CNc2oc(-c3ccccc3)nc2-c2ccccc2)cc1	none (no result: ClpP mod, PINK1 modulator)
CN(C)/C=C1\C(=O)ON=C1c1ccccc1	none (no result: ClpP mod)
COc1cc(Br)c(CC(=O)NO)cc1OC	none (no result: Gal4-VP16 FLuc, Sfp PPTase inh, Epigenetic reg, RORgamma inh)
CN1CCN(CC(=O)Nc2nc3c(s2)CCCC3)CC1	none
Cc1ccc(-c2cc(=O)c3cc(C)ccc3[nH]2)cc1	Gal4-VP16 FLuc 16µM, RORgamma inh 10µM
COc1ccc(-c2nc3cnc(OC)nc3n(-c3ccc(OC)cc3)c2=O)cc1	none (no result: ClpP mod, Epigenetic reg)
